# Compound activity as filed in PubChem.
# HPGD block = blocks human HPGD enzyme activity; AID 894; purified HPGD, NADH fluorescence kinetic, PGE2 substrate; P15428; 150,000 tested, 4.3% active; Potency, µM, usual class: inhibitors; active = well fitted inhibition curve with a large enough effect, not every such curve was filed as active; inconclusive = small, poorly fitted or top-dose-only effect, or another doubt; inactive = no such curve, though single readings can be large or run the other way
#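 NADH formation kinetics: reaction with 30 uM PGE2 and 1 mM NAD+ (final), 20 nM enzyme, Tris-HCl pH 8 with Tween 20, after 15 min compound preincubation at room temperature. Fluorescence change, last versus first of five reads.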
# Tau fluor counter = counter-screen for tau fibril formation inhibitors | tau K18 P301L Alexa594 fluorescence, heparin fibrillization | Potency, µM (highest dose often 57.7 µM) | 280,000 tested, 0.93% active | AID 1463; also: nearly all actives have a fitted effect of over 55% in size
#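 Human K18 P301L tau (15 uM unlabeled plus 0.24 uM Alexa 594-labeled, final) in 100 mM sodium acetate pH 7 was mixed with compound and 20 uM heparin and incubated 6 hr at 37 C.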
# Tau FP inhib = inhibitors of human tau fibril formation; P10636; K18 P301L tau heparin fibrillization, Alexa594 FP, 6 h; Potency, µM (top dose mostly 57.7 µM), most hits filed as inhibitors; 280,000 tested, 0.39% active; AID 1468; also: nearly all actives have a fitted effect of over 55% in size
# Target sequence (P10636 561-689 P618L limits assumed): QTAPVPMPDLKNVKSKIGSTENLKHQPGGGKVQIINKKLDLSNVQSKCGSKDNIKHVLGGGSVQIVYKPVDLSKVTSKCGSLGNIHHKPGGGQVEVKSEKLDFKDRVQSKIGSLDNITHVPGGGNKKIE
#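 Compound effects on tau fibrillization are measured by Alexa 594 fluorescence polarization (ex 555, em 632 nm). K18 P301L tau is used at 15 uM with 0.24 uM labeled tracer, and 20 uM heparin induces aggregation over 6 hr at 37 C.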
# ALDH1A1 inh = blocks purified human ALDH1A1 activity. AID 1030. Purified ALDH1A1, NADH fluorescence, propionaldehyde substrate. 220,000 tested, 7.3% active. Potency, µM (titrated, usually from 75.3 µM), usual class: inhibitors; active = well fitted inhibition curve with a large enough effect, not every such curve was filed as active; inconclusive = small, poorly fitted or top-dose-only effect, or another doubt; inactive = no such curve, though single readings can be large or run the other way
# NPSR antagonist = neuropeptide S receptor (human) antagonism, cAMP; CHO-NPSR cells, cAMP TR-FRET, antagonist mode; AID 1461; 220,000 tested, 1% active; Potency, µM (top dose mostly 38.3 µM), actives largely listed as inhibitors; Q6W5P4; also: nearly all actives have a fitted effect of over 50% in size
# Target sequence (Q6W5P4 whole entry, looked up): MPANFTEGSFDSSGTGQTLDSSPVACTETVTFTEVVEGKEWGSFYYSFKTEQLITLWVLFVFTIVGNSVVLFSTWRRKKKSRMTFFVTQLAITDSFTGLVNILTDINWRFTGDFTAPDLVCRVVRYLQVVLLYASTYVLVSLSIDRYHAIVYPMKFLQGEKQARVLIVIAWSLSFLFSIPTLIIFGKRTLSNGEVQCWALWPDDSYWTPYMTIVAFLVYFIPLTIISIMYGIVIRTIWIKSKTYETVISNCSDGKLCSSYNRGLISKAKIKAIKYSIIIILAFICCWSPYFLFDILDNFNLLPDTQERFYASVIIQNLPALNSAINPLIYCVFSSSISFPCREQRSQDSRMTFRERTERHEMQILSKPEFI
# Tau fibril ThT = tau fibrillization inhibition (ThT binding) | 270,000 tested, 2.1% active | AID 1460 | Potency, µM (top dose mostly 57.4 µM), most hits filed as inhibitors | recombinant tau K18 P301L (four-repeat tau fragment), heparin-induced fibrillization, ThT fluorescence | P10636; also: nearly all actives have a fitted effect of over 55% in size
#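 K18 P301L tau (15 uM + 0.24 uM Alexa 594-tagged), heparin 20 uM, NaOAc pH 7, 6 h 37 C; ThT 30 uM, 1 h RT, ex 450/em 510 nm.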
# A number is an active result; n = inactive; u = inconclusive; x = not tested or not shown; [ ] = remark or other dose. Sampled rows, rich in hits. Any-hit rate of the full collection: about 9.5%. Unless noted, calls follow the shape of the dose curve; as a rule, active = well fitted curve in the direction sought with a large enough effect; inconclusive = small, poorly fitted or top-dose-only effect, or another doubt; inactive = no such curve, though single readings can be large; an effect the other way counts as inactive or inconclusive.
SMILES,HPGD block,Tau fluor counter,Tau FP inhib,ALDH1A1 inh,NPSR antagonist,Tau fibril ThT
CCCC1=C(C(=O)OCC)C(c2ccc(N(C)C)cc2)n2ncnc2N1 (stereo not given),x,n,n,n,n,n
CCCNC(=O)CCc1nnc2ccc(N3CCN(c4cccc(OC)c4)CC3)nn12,x,n,n,x,x,n
COC(=O)c1ccc(C(=O)OC)c(NC(=O)c2cnn3c(C(F)F)cc(-c4ccccc4)nc23)c1,x,n,n,x,x,n
Oc1c(C(Nc2ccccn2)c2ccccn2)ccc2cccnc12 (stereo not given),n,n,n,n,u,u
CSc1ncnc2c1ncn2CC(=O)[C@H]1CC[C@H]2[C@H]3CCC4=CC(=O)CC[C@@]4(C)[C@@H]3CC[C@@]12C,n,x,x,u,x,x
Cc1nn(CCC(=O)NNC(=S)Nc2ccc([N+](=O)[O-])cc2)c(C)c1[N+](=O)[O-],x,n,n,4.5µM,n,u
O=C(Nc1ccc(S(=O)(=O)NC2CCCCC2)cc1)c1ccc(Br)o1,14µM,n,n,n,n,n
COc1cc(NC(=S)Nc2cccnc2)cc(OC)c1,28µM,n,n,32µM,n,n
Cc1cc(OCC(=O)N2CCCC2)cc(C)c1Cl,11µM,n,n,n,n,n
CC1(C)Cc2ccccc2C(CSc2ccccc2C(=O)O)=N1,x,n,n,40µM,n,u
Cc1ccc(CC(=O)Nc2nc3ccccc3[nH]2)cc1C,n,n,n,n,n,n
CCOC(=O)c1[nH]c2c(c1-c1ccc(OC)cc1)C(=O)CC(c1ccc(OC)c(OC)c1)C2 (stereo not given),n,n,n,28µM,n,n
COc1cccc(Oc2ccc(N/C=C/C(=O)C(C)(C)C)cc2)c1,n,n,n,10µM,n,n
Cc1c(O)ccc(C(=O)COc2ccc(F)cc2)c1O,x,n,n,17.8µM,n,n
CCc1ccccc1N(CC)C(=O)C(=O)Nc1ccc2nc3n(c(=O)c2c1)CCCCC3,x,n,u,x,x,n
Cc1cc(/C=C2\SC(=S)NC2=O)c(C)n1-c1ccccc1,x,u,u,u,u,7.08µM
O=[N+]([O-])c1cccc(S(=O)(=O)Nc2nc3ccccc3nc2Nc2cccc(S(=O)(=O)N3CCCCC3)c2)c1,n,u,n,n,6.3µM,16µM
COc1ccc(CNC(=O)CN(Cc2ccccc2)S(=O)(=O)c2ccc(Cl)cc2)cc1,n,n,n,u,u,n
Cc1ccc(-c2ccc(SCC(=O)c3ccccc3)nn2)cc1,u,n,n,u,n,u
CCc1ccc(CSc2nc(-c3ccccc3F)nc3c2Cc2c(CO)cnc(C)c2O3)cc1,x,n,n,x,x,n
O=C(NCC(c1ccc2c(c1)OCO2)N1CCOCC1)c1cccc(Cl)c1 (stereo not given),x,n,n,x,x,n
CCOc1ccc(C/C(N)=N/n2cnnc2)cc1,n,n,n,n,n,n
Cc1ccc(S(=O)(=O)Nc2cc3c(cc2NCc2ccccc2)n(C)c(=O)n3C)c(C)c1,x,u,u,x,x,18µM
COc1ccc(C(=O)N/N=C2/SCC(=O)N2Cc2ccc3c(c2)OCO3)cc1OC,n,n,n,20µM,n,n
O=C(O)CNC(=S)N(Cc1cccs1)C1CCCCC1,n,n,n,n,n,n
SMILES,HPGD block,Tau fluor counter,Tau FP inhib,ALDH1A1 inh,NPSR antagonist,Tau fibril ThT
O=C(CN1C(=O)COc2ccc(S(=O)(=O)N3CCCCCC3)cc21)NCc1ccc(F)cc1,x,n,n,x,x,n
O=C(C1=C[C@H](C2CC2)C[C@H](OCCCCO)O1)N1CCN(Cc2ccccc2)CC1,x,n,n,u,n,u
COC(=O)[C@@]1(Cc2ccccc2)[C@H]2c3cc(C(=O)N(C)C)n(Cc4c(CO)[nH]cc(C)c4=O)c3C[C@H]2CN1C(=O)c1ccccc1,n,n,n,n,x,n
CN1/C(=C/C=N/n2cnnc2)C(C)(C)c2ccccc21,n,n,n,n,n,n
CCCCOC(=O)Nc1ccc(C)c(Cl)c1,16µM,n,n,n,n,n
CCN(C(=O)CSc1nnnn1C)c1c(N)n(Cc2ccccc2)c(=O)[nH]c1=O,x,n,u,n,n,n
CC1CCN(C(c2cccs2)c2nnnn2Cc2ccccc2)CC1 (stereo not given),n,n,n,2µM,u,n
CCOC(=O)C1CCCN(S(=O)(=O)c2ccc(NC(C)=O)cc2)C1 (stereo not given),x,n,n,2.82µM,n,n
COC(=O)C1=C(C)NC(=O)/C1=C\c1ccc2c(c1)OCO2,n,n,n,u,n,13µM
Cc1ccccc1S(=O)(=O)NC1OC(=O)C(Cl)=C1Cl (stereo not given),n,n,28.2µM,u,n,28.2µM
CCN(CC)S(=O)(=O)c1ccc(N2CCCCC2)c(NC(=O)/C=C/c2cc(OC)c(OC)c(OC)c2)c1,n,n,n,12.6µM,n,n
COC(=O)c1ccc(C(NC(=O)OCc2ccccc2)/C(=C/[C@@H](C)C(=O)NCc2ccc(S(C)(=O)=O)cc2)c2cccnc2)cc1 (stereo not given in full),n,n,n,u,x,n
COc1ccc(S(=O)(=O)NCCCCNS(=O)(=O)c2ccc(OC)cc2)cc1,n,n,n,1.3µM,n,n
COc1ccccc1C(=O)NC(=S)/C=C1/N(C)c2ccccc2C1(C)C,n,n,n,n,n,n
COc1ccc(O)c(/C=N/N2CCOCC2)c1,x,n,n,x,n,n
COc1cccc(CNC(=O)c2ccc3c(c2)nc2n3CCC(C)C2)c1OC (stereo not given),x,n,n,x,x,n
CCOc1ccccc1-n1ccnc(NCc2ccc(F)cc2)c1=O,x,n,n,x,x,n
Cc1ccc(C(=O)/C=C/c2ccc(-c3ccc(C)cc3)o2)cc1,7.08µM,n,n,0.708µM,n,u
O=C(O)CC/C(=C\c1ccc(N2CCCC2)c([N+](=O)[O-])c1)c1nc2ccccc2s1,x,n,n,1.26µM,n,4.47µM
COc1ccccc1Cn1[nH]nnc1=S,x,n,n,4µM,n,n
COc1ccc(-n2ncc(C(=O)NCCc3ccsc3)c2C2CCN(C(=O)OC(C)(C)C)CC2)cc1,x,n,n,x,x,n
S=C(NCc1cccnc1)Nc1ccc(Oc2ccc(Cl)cc2)cc1,x,13µM[quencher],u,n,n,n
CCC(CC)C(=O)N1c2ccccc2C(C)(c2ccccc2)CC1(C)C (stereo not given),x,n,n,x,x,n
CNc1ccc(/C=C/C(=O)c2cccc3ccccc23)cc1[N+](=O)[O-],n,n,n,u,n,6.3µM
Oc1c(/C=N/c2ncn[nH]2)ccc2ccccc12,n,n,u,u,n,28µM
SMILES,HPGD block,Tau fluor counter,Tau FP inhib,ALDH1A1 inh,NPSR antagonist,Tau fibril ThT
CCn1cc(CN2CCCC(C(=O)c3ccc(-c4ccccc4)cc3)C2)cn1 (stereo not given),x,n,u,n,n,n
Oc1c(C=Nc2cccnc2)sc2ccccc12,n,n,n,u,u,13µM
Cn1c(SCc2ccccc2)nnc1-c1ccco1,x,n,n,n,n,n
COCCn1c(=S)[nH]c2cc(C(=O)NC(C)C)ccc2c1=O,n,n,n,0.18µM,u,n
Fc1ccc(NCc2cccn2-c2nnc(N3CCOCC3)s2)cc1,x,n,n,x,x,n
Oc1ccc(C2CNCCc3c2cc(O)c(O)c3Cl)cc1 (stereo not given),n,n,n,u,n,u
COc1ccc(-n2c(C)cc(/C=C3\SC(=S)NC3=O)c2C)cc1,x,n,n,u,n,u
